From PMC4336329 (PLoS ONE, 2015)
Out of some 310,000 compounds screened, about 14,000 (4.5%) showed an effect of 50% or more. Effects have a minus sign here. What follows is part of a selection rich in strong results, with near analogues and random picks from the rest.

target: human ether-à-go-go-related gene (hERG) potassium channel (human, UniProt Q12809); assay: primary screen, population patch clamp on CHO cells stably expressing hERG; higher = less effect of the substance
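Also: peak tail current of the secondary pulse compared with the same well before compound.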

human ether-à-go-go-related gene (hERG) potassium channel, sequence (Q12809 whole entry, looked up): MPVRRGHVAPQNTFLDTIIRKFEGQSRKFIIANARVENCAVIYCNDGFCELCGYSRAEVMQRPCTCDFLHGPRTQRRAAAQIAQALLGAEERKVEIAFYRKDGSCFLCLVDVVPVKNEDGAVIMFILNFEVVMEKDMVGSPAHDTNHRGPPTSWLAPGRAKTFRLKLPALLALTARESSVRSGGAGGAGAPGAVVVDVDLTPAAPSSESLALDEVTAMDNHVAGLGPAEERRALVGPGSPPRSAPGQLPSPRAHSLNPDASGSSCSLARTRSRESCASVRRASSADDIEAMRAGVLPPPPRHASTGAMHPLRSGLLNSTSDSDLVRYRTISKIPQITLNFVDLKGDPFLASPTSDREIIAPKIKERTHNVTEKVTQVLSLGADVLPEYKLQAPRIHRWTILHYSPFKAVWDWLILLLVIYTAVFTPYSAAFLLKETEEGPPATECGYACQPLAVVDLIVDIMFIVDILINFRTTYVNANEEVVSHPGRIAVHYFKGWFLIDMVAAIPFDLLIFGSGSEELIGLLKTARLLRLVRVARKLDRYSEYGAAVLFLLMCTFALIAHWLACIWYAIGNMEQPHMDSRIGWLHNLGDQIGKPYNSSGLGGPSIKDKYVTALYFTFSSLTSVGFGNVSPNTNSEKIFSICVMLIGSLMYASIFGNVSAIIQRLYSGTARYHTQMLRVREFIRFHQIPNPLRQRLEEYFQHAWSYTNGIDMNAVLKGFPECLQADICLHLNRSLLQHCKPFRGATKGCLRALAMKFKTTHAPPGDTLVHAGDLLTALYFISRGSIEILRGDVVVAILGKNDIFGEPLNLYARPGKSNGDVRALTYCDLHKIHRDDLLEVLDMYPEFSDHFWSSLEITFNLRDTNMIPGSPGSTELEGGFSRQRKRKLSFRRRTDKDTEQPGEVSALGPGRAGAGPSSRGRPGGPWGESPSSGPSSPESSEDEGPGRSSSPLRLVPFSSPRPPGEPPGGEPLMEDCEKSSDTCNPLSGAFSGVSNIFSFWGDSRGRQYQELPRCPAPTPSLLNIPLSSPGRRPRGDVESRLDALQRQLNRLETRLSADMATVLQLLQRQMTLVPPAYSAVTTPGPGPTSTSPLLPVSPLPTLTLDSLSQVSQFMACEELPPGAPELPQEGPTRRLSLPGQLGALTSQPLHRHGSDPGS

Row | SMILES | hERG current change (%, negative = inhibition) at 10uM [%]
1 | CCCn1c2ccc(C)cc2c2nnc(SCCN3CCOCC3)nc21 | -32.5
2 | CCN=c1sc2ccccc2n1CC(O)COc1ccccc1 (stereo not shown) | -44
3 | CC1=C/C(=N\NC(=S)NCCc2ccccc2)CC(C)(C)C1 | -4.83
4 | Cc1nn(C)c(C)c1S(=O)(=O)N1CCCC(C(=O)N2CCN(c3ccc(Cl)cc3)CC2)C1 (stereo not shown) | -70.4
5 | CCN1CCN(c2cc(C)c3cc(NC(=S)N4CCN(c5ccccc5)CC4)ccc3n2)CC1 | -0.088
6 | O=C(c1ccccc1)N1CCN(C(=O)c2cc3nc(-c4ccccc4)cc(C(F)(F)F)n3n2)CC1 | -51.1
7 | CC(Sc1nc(-c2ccccc2)cc(C(F)(F)F)n1)C(=O)NCc1ccco1 (stereo not shown) | 10.2
8 | Cl.O=C(Nc1nnc(CCN2CCCCC2)s1)c1ccccc1 | 4.58
9 | C#CCNc1c2c(nc3ncnn13)CC(C)CC2 (stereo not shown) | -10.7
10 | CCC(=O)c1ccc(N2CCN(C(=O)c3cccc(F)c3)CC2)c(F)c1 | -41.6
11 | CC(c1ccco1)N(C(=O)c1cccc(S(=O)(=O)N(C)C)c1)c1ccccn1 (stereo not shown) | 16
12 | CCn1cc(C(=O)NCCCN2CCN(C)CC2)c(=O)c2cc(S(=O)(=O)N3CCc4ccccc4C3)ccc21 | -20.4
13 | CCCCCn1c(NC2CCCCC2)nc2c1c(=O)[nH]c(=O)n2C | -17.6
14 | Cc1occc1-c1nnc(SCC(=O)Nc2nccs2)n1CCc1ccccc1 | -60.3
15 | CCN1CCN(C(=O)/C=C/c2ccc(C)cc2)CC1 | -23.1
16 | COc1cccc(CN2CCN(Cc3cccc(Br)c3)CC2)c1OC.O=C(O)C(=O)O | -21.2
17 | CCOC(=O)N1CCN(C(=O)CCN2C(=O)COc3ccccc32)CC1 | 0.87
18 | Cc1nnc(NC(=O)CSc2nnc(CNC(=O)c3ccc(S(=O)(=O)N(C)C)cc3)o2)s1 | 22.6
19 | CCC1CCCCN1S(=O)(=O)c1ccccc1 (stereo not shown) | -13
20 | COc1ccc(CCN2C(=O)C3C4CC(C5C(C(=O)N/N=C\c6ccc(Cl)cc6)=NOC45)C3C2=O)cc1OC (stereo not shown) | -67.7
21 | CC(C)(C)c1ccc(C(=O)NCCN2CCOCC2)cc1 | 1.01
22 | CCCc1nnc(SCC(=O)O)n1/N=C/c1ccc2c(c1)OCO2 | -7.5
23 | O=C(c1cccc([N+](=O)[O-])c1)N1CCOCC1 | 11.7
24 | Cc1ccc(S(=O)(=O)N(C)Cc2cc3ccccc3[nH]c2=O)cc1 | -15.7
25 | Nc1c(C(=O)NCc2ccc(F)cc2)c2nc3ccccc3nc2n1CCCN1CCOCC1 | 0.0395
26 | COc1ccc(N2CCN(Cc3nc(N)nc(Nc4ccc(C)c(Cl)c4)n3)CC2)cc1 | -63.1

Row | SMILES | hERG current change (%, negative = inhibition) at 10uM [%]
27 | O=C(CNC(=O)c1ccc(Br)cc1)OCC(=O)c1ccccc1 | 10.2
28 | CCOC(=O)c1c(NC(=O)c2ccccc2C(=O)O)sc2c1CCCC2 | 18
29 | CCOC(=O)c1cnc2ccc(Cl)cc2c1NCCN(C)C | -22.8
30 | OCCN1CCN(c2ncnc3scc(-c4ccc(F)cc4)c23)CC1 | -22.1
31 | CC(=O)c1c(N)n(C)c(=O)n(C)c1=O | -4.24
32 | c1ccc(Cn2nnnc2C(c2cccnc2)N2CCN(C3CCCCC3)CC2)cc1 (stereo not shown) | -24.9
33 | Cc1cccc(C)c1N(CC(=O)N(C)Cc1ccccc1)S(C)(=O)=O | 3.99
34 | Cl.O=C(CCN1CCCCC1)c1ccc2c(c1)OCCO2 | 4.82
35 | O=C(c1ccc(Cl)cc1)N1CCN(c2ncccn2)CC1 | 6.85
36 | CCOc1cc2[nH]c(=S)n(CCCN3CCCC3=O)c(=O)c2cc1OCC | -23.5
37 | CN1CCN(c2ccc(C(=O)c3ccccc3)cc2[N+](=O)[O-])CC1 | -53.1
38 | O=C(c1ccc(CS(=O)Cc2ccccc2Cl)o1)N1CCN(c2cccc(Cl)c2)CC1 (stereo not shown) | -41.8
39 | CCC1CCCN1Cn1cnc2c([nH]c3ccc(OC)cc32)c1=O (stereo not shown) | -62.6
40 | N#Cc1ccccc1Sc1ccccc1C(=O)NCC(c1ccco1)N1CCCCC1 (stereo not shown) | -19
41 | Cc1ccc2cc(CNCCc3ccccc3C)c(=O)[nH]c2c1 | -69.7
42 | Cl.O=C(CCN1CCOCC1)c1ccccc1 | 3.53
43 | CCN(CC)S(=O)(=O)c1ccc2c(c1)nc(SCC(N)=O)n2-c1ccc(OC)cc1 | -77.7
44 | Cc1ccc(-n2c(SCC(=O)Nc3cc(S(=O)(=O)N4CCOCC4)ccc3Cl)nc3ccccc3c2=O)cc1 | 2.71
45 | Cc1ccc(NC2CCCN(C(=O)c3ccc(F)cc3)C2)cc1C (stereo not shown) | -9.71
46 | C=CCN(C(=O)CSc1nc2c(sc3ccccc32)c(=O)n1CCN(CC)CC)c1ccccc1 | -77.4
47 | Cl.OCCNCc1ccc(OCc2ccc(Cl)cc2Cl)cc1 | -45.8
48 | CC(=O)Nc1ccc(N2C(=O)c3ccc(C(=O)Nc4nnc(SCc5ccc(F)cc5)s4)cc3C2=O)cc1 | 13.4
49 | COc1cccc(OCCNC(=O)c2cccc(OC)c2)c1 | -1.4
50 | O=C(c1cc2ccccc2o1)N1CCN(Cc2ccc3c(c2)OCO3)CC1 | -22.1
51 | COc1ccc(N2CCN(S(=O)(=O)CCNC(=O)COc3ccccc3OC)CC2)cc1 | -1.02
52 | COc1cccc(N2CCN(C(=O)c3ccc(CS(=O)Cc4ccc(Cl)cc4)o3)CC2)c1 (stereo not shown) | -41.8
